Data: PubChem BioAssay AID1259421 (Broad Institute, 2018)
Values joined by “and” are separate entries in the source; they are usually repeats but may differ in a detail not shown here. Equal entries are not always repeated. In all, about 6,400 compounds went through this assay and about 610 (9.5%) were called active. Cut-off read from the data, not from the text of the source: active = activity change below about -70%; inconclusive = no clear call, values can overlap the other calls; inactive = above that. For the sample, actives were picked, then their nearest neighbours and some compounds at random. A structure can be active in one record and inactive in another.

Assay: T. gondii ME49Luc in HeLa cells, luciferase assay, 72 h, no IFN-y (AID 1259421)
Conditions: stronger effect = lower value, concentration not given here
In the case of `CN1C(C(=O)Nc2ccccn2)C(=O)c2ccccc2S1(=O)=O` (stereo not given), the activity change, negative = inhibition is reported as 35.3% (inactive) and 14.6% (inactive).
In the case of `CN1C2CC(OC(=O)[C@H](CO)c3ccccc3)C[C@H]1[C@H]1OC21` (stereo not given in full), the activity change, negative = inhibition is reported as 1.54% (inactive).
For `C=C1[C@H]2CC[C@@]3(C)[C@H](c4ccoc4)OC(=O)C[C@]13O[C@H]1C[C@H](O)C(C)(C)[C@H](CC(=O)OC)[C@]12C`, the activity change, negative = inhibition was -4.68% (inactive).
For `Fc1ccc(-c2nc3n(c2-c2ccncc2)CCS3)cc1`, the activity change, negative = inhibition was -79.8% (active).
In the case of `C#C[C@]1(O)CCC2C3CCc4cc(OC5CCCC5)ccc4C3CC[C@@]21C` (stereo not given in full), the activity change, negative = inhibition is reported as 33.4% (inactive).
With `CCCCN(CCCC)C(=O)CN1C[C@H](c2ccc3c(c2)OCO3)[C@@H](C(=O)O)[C@@H]1c1ccc(OC)cc1` the activity change, negative = inhibition was 2.8% (inactive).
In the case of `COc1ccc2c(c1OC)C(=O)O[C@@H]2C1c2c(cc3c(c2OC)OCO3)CCN1C` (stereo not given in full), the activity change, negative = inhibition is reported as 8.49% (inactive).
With `O=C1Cc2c([nH]c3ccc([N+](=O)[O-])cc23)-c2ccccc2N1` the activity change, negative = inhibition was -78% (active).
In the case of `Cc1cc2c(C(C)C)c(O)c(O)c(C=O)c2c(O)c1-c1c(C)cc2c(C(C)C)c(O)c(O)c(C=O)c2c1O`, the activity change, negative = inhibition is reported as -70.8% (active) and -12.6% (inactive).
For `CNC(=O)c1nn(C)c2c1C(C)(C)Cc1cnc(Nc3ccc(N4CCN(C)CC4)cc3)nc1-2`, the activity change, negative = inhibition was -73.5% (active).
With `CC(=O)c1ccc2c(c1)N(CCCN1CCN(CCO)CC1)c1ccccc1S2` the activity change, negative = inhibition was 15.8% (inactive).
With `CO[C@@]1(NC(=O)C2SC(=C(C(N)=O)C(=O)O)S2)C(=O)N2C(C(=O)O)=C(CSc3nnnn3C)CSC21` (stereo not given in full) the activity change, negative = inhibition was 5.67% (inactive).
With `CN1CCCC1c1cccnc1` (stereo not given) the activity change, negative = inhibition was 24.1% (inactive).
With `CCCCCCCCCCC(C)(C)C(=O)Nc1c(OC)cc(OC)cc1OC` the activity change, negative = inhibition was 16.9% (inactive).
With `N#Cc1cc2c(OCC(O)CN3CCN(C(c4ccccc4)c4ccccc4)CC3)cccc2[nH]1` (stereo not given) the activity change, negative = inhibition was -30% (inactive).
In the case of `COc1ccc2c(c1)OCC(Cc1ccc(OC)c(OC)c1)C2=O` (stereo not given), the activity change, negative = inhibition is reported as -1.15% (inactive).
For `COc1ccc(C(C#N)C(C)C)cc1OC` (stereo not given), the activity change, negative = inhibition was 21.3% (inactive).
For `CC(C)c1c(O)ccc2c1CCC1C(C)(C)CCC[C@]21C` (stereo not given in full), the activity change, negative = inhibition was 25.1% (inactive).
For `O=C(O)COCCN1CCN(C(c2ccccc2)c2ccc(Cl)cc2)CC1` (stereo not given), the activity change, negative = inhibition was 2.12% (inactive) and -3.65% (inactive).
With `CCC(=O)OCC(=O)[C@@]1(OC(=O)CC)[C@@H](C)C[C@H]2[C@@H]3CCC4=CC(=O)C=C[C@]4(C)[C@@]3(F)[C@@H](O)C[C@@]21C` the activity change, negative = inhibition was -3.54% (inactive).
